# Screens deposited in PubChem by National Center for Advancing Translational Sciences (NCATS).
# HT1080-NT tox – qHTS for induction of synthetic lethality in tumor cells producing 2HG: qHTS for the HT-1080-NT fibrosarcoma cell line. 1.6% of 360,000 active. HT-1080-NT fibrosarcoma viability, CellTiter-Glo ATP luminescence, 48 h. Potency, µM (titrated, usually from 46.1 µM), without a hit: at the top dose activity, negative = less viability, usual class: cytotoxic;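 also: NT is the 2HG producing partner of a matched IDH1 knockdown line; potency is read from the fitted curve at half-maximal effect; 0% = DMSO-treated cells and -100% = media-only wells without cells; nearly all actives have a fitted effect of over 55% in size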
#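 Read-out is CellTiter-Glo luminescence after 10 minutes at room temperature, following 48 hours' compound treatment of HT-1080-NT cells (750 cells/well, RPMI, 5% FBS, 37 degrees C).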
# KB-V1 cytotox – qHTS assay for MDR1-selective chemotherapeutics: Primary screen using the drug-selected MDR subline cells KB-V1. KB-V1 MDR cells viability, CellTiter-Glo, 72 h. Potency, µM (series often up to 46.1 µM), usual class: cytotoxic. 3.4% of 400,000 active; also: potency is read from the fitted curve at half-maximal effect; nearly all actives have a fitted effect of over 60% in size
#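 In this primary screen, KB-V1 cells overexpressing P-gp are incubated with library compounds (lowest to highest concentration) for 72 h at 37 degrees C before a luminescent ATP viability read.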
# IL-1B inflam inh – qHTS for Inhibitors of Inflammasome Signaling: IL-1-beta AlphaLISA Primary Screen; THP-1 LPS/ATP IL-1B secretion, AlphaLISA, 16 h; stronger effect = lower value; activity change, % at 57.5 µM; 4.7% of 360,000 active; in the data active = activity change below about -50%; inconclusive = mostly about -30% to -49%
#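 Secreted IL-1B measured by AlphaLISA bead assay after 16 h compound exposure of THP-1 cells; compounds (final up to 57.5 uM) added 1 h before LPS (250 ng/mL) and ATP (1.25 mM) stimulation; lower signal means less secretion.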
# KB-3-1 cytotox – qHTS assay for MDR1-selective chemotherapeutics: Primary screen using the parental adenocarcinoma cell KB-3-1 | 1.4% of 400,000 active | Potency, µM (doses to about 46.1 µM), actives largely listed as cytotoxic | AID 1347075, 2019 | KB-3-1 viability, CellTiter-Glo ATP luminescence, 72 h; also: potency is read from the fitted curve at half-maximal effect; nearly all actives have a fitted effect of over 60% in size
#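 72 h, 37 °C compound treatment of KB-3-1 parental cells; CellTiter-Glo added, 10 min, luminescence read. Data corrected against DMSO-only plates and normalized before curve fitting.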
# HT1080 IDH1KD tx – qHTS for induction of synthetic lethality in tumor cells producing 2HG: qHTS for the HT-1080-IDH1KD cell line; HT-1080 IDH1 knockdown viability, ATP luminescence, 48 h; Potency, µM (doses to about 46.1 µM), for inactives: at the top dose activity, negative = toxicity, most hits filed as cytotoxic; 2% of 360,000 active; AID 686971, 2013;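 also: potency is read from the fitted curve at half-maximal effect; 0% = DMSO wells and -100% = cell-free medium wells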
#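 In this qHTS, HT-1080 cells depleted of IDH1 are exposed for 48 h at 37 °C to compound titrations. Toxicity is scored from CellTiter-Glo luminescence, with DMSO as full viability and medium alone as none.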
# The depositor's hits bear a star; i = inactive; ? = inconclusive; / = not tested or not shown; [ ] = remark or other dose. In the library only some 8.8% were active in any assay of this set; here they are far more common. Unless noted, calls follow the shape of the dose curve; as a rule, active = well fitted curve in the direction sought with a large enough effect; inconclusive = small, poorly fitted or top-dose-only effect, or another doubt; inactive = no such curve, though single readings can be large; an effect the other way counts as inactive or inconclusive. Unless noted, % is scaled to controls: 0 for no effect and ±100 for the full control effect.
SMILES,HT1080-NT tox,KB-V1 cytotox,IL-1B inflam inh,KB-3-1 cytotox,HT1080 IDH1KD tx
COCCN(CC(=O)Nc1cccc(C)c1C)C(=O)Cn1c(=O)cnc2ccccc21,12.0%,i,4.3,i,9.4%
CC(C)NC(=O)C1C(c2ccc(C(F)(F)F)cc2)=Nc2ccccc2N1C(=O)c1cc2ccccc2[nH]1 (stereo not drawn),-26.5%,i,0.0,i,?
CCN1C(=O)C(c2ccc(O)cc2)(c2ccc(O)cc2)c2ccccc21,-9.6%,i,-93.9*,i,-5.4%
O=[N+]([O-])c1c(NCCO)cc(N2CCCCCC2)c2nonc12,4.4%,i,-0.3,i,2.4%
COc1cc(OC)cc(C(=O)Nc2ccc(N3CCN(C(=O)c4cccs4)CC3)cc2)c1,?,8.2µM*,-8.6,7.31µM*,-19.6%
CCCC(=O)Nc1nc2ccc(NC(=O)c3ccccc3F)cc2s1,?,1.84µM*,11.9,2.06µM*,?
CCOc1ccc(OCCSc2nc(N)cc(=O)[nH]2)cc1,-9.7%,i,0.0,?,-12.7%
COc1ccc(CCNC(=O)c2cc(S(=O)(=O)N3CCOCC3)ccc2N2CCCC2)cc1OC,4.2%,i,7.2,i,8.9%
CCc1ccccc1NC(=O)Cn1ccn(Cc2ccccc2)c(=O)c1=O,/,i,/,i,/
CC(Sc1ccccc1F)C(=O)Nc1ccc2c(c1)OCCO2 (stereo not drawn),-3.5%,/,-4.0,/,3.8%
Fc1ccc(CNCCC(Cc2ccccc2)c2ccco2)cc1 (stereo not drawn),?,?,-79.7*,?,-26.9%
CC1CC(C)CN(C(=O)c2ccc3c(=O)n(Cc4ccc5c(c4)OCO5)c(=S)[nH]c3c2)C1 (stereo not drawn),-12.6%,14.6µM*,-21.2,i,-19.9%
Cc1[nH]c2c(ccc3cccnc32)c1C,0.7%,i,/,i,0.3%
CC(C)C[C@H](N)c1nnc(S(=O)(=O)Cc2ccc(F)cc2)o1,?,?,-116.8*,?,?
O=C(NC(=S)Nc1ccc(-c2nc3ncccc3o2)cc1)c1ccccc1F,16.4%,i,-16.7,?,11.2%
Cc1cc(C(=O)CN2CCN(CC(=O)Nc3cccc(F)c3)CC2)c(C)n1C1CC1,0.5%,10.3µM*,-5.3,i,22.2%
CCc1ccc(NC(=O)C2CCC(CNS(=O)(=O)c3cccs3)CC2)cc1 (stereo not drawn),/,i,/,i,/
COc1cc(CN2CCCC(C(=O)Nc3cccc(-n4cccn4)c3)C2)ccc1F (stereo not drawn),?,i,-66.2*,i,?
NS(=O)(=O)c1ccc(NC(=S)NNC(=O)c2ccc(Br)o2)cc1,20.3%,i,-4.5,i,20.9%
C=CC[C@@H](CC(=O)OC(C)(C)C)C(=O)OC[C@H]1CCCN1C(=O)[C@@H](CC=C)CC(=O)N(CCO)Cc1ccccc1,-16.6%,i,-62.3*,i,-15.6%
O=c1cc(-c2ccccc2)oc2ccc(Cl)cc12,17.8%,20.6µM*,27.8,i,?
COc1cccc(-c2ccc(NC(=O)C3CCCN(Cc4cnn(C)c4)C3)cc2)c1 (stereo not drawn),?,i,20.2,i,16.4µM*
COc1ccccc1CNCc1ccc(C)cc1,8.0%,i,-7.8,i,9.3%
CCCOc1ccc(OC(=O)c2cn(-c3ccc(OC)cc3)c(=O)c3ccccc23)cc1,/,i,/,i,/
COC(=O)c1ccccc1NC(=O)N1CCC(N2CCN(Cc3ccc(F)cc3)C(=O)C2=O)CC1,/,i,/,i,/
SMILES,HT1080-NT tox,KB-V1 cytotox,IL-1B inflam inh,KB-3-1 cytotox,HT1080 IDH1KD tx
COc1ccccc1-c1nc(-c2ccccn2)no1,20.6µM*,?,6.6,?,23.1µM*
O=C(NCC(c1cccnc1)N1CCc2ccccc2C1)C(=O)Nc1ccc(F)cc1F (stereo not drawn),/,i,/,i,/
O=C(CSc1ccccc1F)Nc1ccc2c(c1)OCO2,8.7%,i,-19.8,i,16.8%
CCS(=O)(=O)c1nc(S(=O)(=O)c2ccc(C)cc2)c(NCCCN2CCOCC2)s1,0.0%,i,-11.5,i,-8.4%
CCCC(=O)NC(c1ccc(Cl)cc1)c1ccc2cccnc2c1O (stereo not drawn),?,?,108.3,?,?
O=S(=O)(c1cccc(Cl)c1)N1CCN(c2nc(-c3cccs3)nc3ccccc23)CC1,?,i,/,?,1.8%
CCc1nc2c(OCc3ccc(Cl)cc3)cccn2c1N(C)C(=O)c1ccco1,?,?,-62.5*,?,?
CCOC(=O)c1c(-c2cccs2)csc1NC(=O)CSc1ncn[nH]1,-2.2%,20.6µM*,41.6,i,?
Cc1ccc(S(=O)(=O)/N=C(\CN2CCOCC2)N2CCCC2)cc1,3.0%,?,-24.8,i,5.7%
Cc1ccc(NC(=O)c2ccc(Cl)c(N3C(=O)C=CC3=O)c2)cc1,?,?,-55.6*,?,?
COc1cc(-c2nnc(COc3ccc4ccccc4c3)o2)cc(OC)c1OC,-15.9%,23.1µM*,-19.0,i,-2.8%
CCn1ncc(Br)c1C(=O)Nc1cc([N+](=O)[O-])ccc1C,4.8%,16.4µM*,-9.2,?,4.1%
COc1cc(/C=C2/SC(=NCc3ccccc3)N(Cc3ccccc3)C2=O)ccc1O,?,?,-2.8,i,?
CC1=NN(C(=S)Nc2ccccc2)C(c2ccccc2)C1 (stereo not drawn),-7.3%,i,-6.4,i,-7.9%
S=C1SCN(Cc2cccnc2)CN1Cc1cccnc1,7.31µM*,?,/,?,6.51µM*
Cc1ccc(C2C3=C(CC(C)(C)CC3=O)NC3=C2C(=O)c2ccccc23)cc1 (stereo not drawn),?,i,-57.3*,?,-28.9%
CC1(C)C=Cc2c(ccc3c2OC[C@H](c2ccc(O)cc2O)C3)O1,0.5%,i,34.1,i,-7.7%
O=C(NCc1ccco1)C1CC(c2ccc(Cl)c(Cl)c2)=NO1 (stereo not drawn),?,i,21.3,i,-5.1%
CCn1c(=O)c2cc(C(=O)NCCCOC)sc2c2ccccc21,?,?,-50.1*,?,?
Cc1ccc(NC(=O)c2cc(S(=O)(=O)N3CCCc4ccccc43)ccc2F)cc1F,/,i,/,25.9µM*,/
